# 12-hLO inh: qHTS Assay for Inhibitors of 12-hLO (12-human lipoxygenase) | purified 12-hLO, xylenol orange hydroperoxide absorbance | Polyunsaturated fatty acid lipoxygenase ALOX12 (Homo sapiens), P18054 | 0.12% of 150,000 active | Potency, µM (series often up to 57.1 µM), usual class: inhibitors | AID 1452, 2008; also: nearly all actives have a fitted effect of over 55% in size
#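 Xylenol orange chromogenic assay: hydroperoxide from 12hLO oxidises Fe(II), giving red-shifted Fe(III)-XO absorbance. Conditions: 150 nM enzyme, 40 uM arachidonic acid, 25 mM Hepes pH 7.0, 0.01% Triton X-100, 30 min, room temperature.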
# ALDH1A1 inh: qHTS Assay for Inhibitors of Aldehyde Dehydrogenase 1 (ALDH1A1). Aldehyde dehydrogenase 1A1 (Homo sapiens), P00352. 7.3% of 220,000 active. Potency, µM (titrated, usually from 75.3 µM), most hits filed as inhibitors. AID 1030, 2008. Purified ALDH1A1, NADH fluorescence, propionaldehyde substrate; active = well fitted inhibition curve with a large enough effect, not every such curve was filed as active; inconclusive = small, poorly fitted or top-dose-only effect, or another doubt; inactive = no such curve, though single readings can be large or run the other way
# Target sequence (P00352 whole entry, looked up): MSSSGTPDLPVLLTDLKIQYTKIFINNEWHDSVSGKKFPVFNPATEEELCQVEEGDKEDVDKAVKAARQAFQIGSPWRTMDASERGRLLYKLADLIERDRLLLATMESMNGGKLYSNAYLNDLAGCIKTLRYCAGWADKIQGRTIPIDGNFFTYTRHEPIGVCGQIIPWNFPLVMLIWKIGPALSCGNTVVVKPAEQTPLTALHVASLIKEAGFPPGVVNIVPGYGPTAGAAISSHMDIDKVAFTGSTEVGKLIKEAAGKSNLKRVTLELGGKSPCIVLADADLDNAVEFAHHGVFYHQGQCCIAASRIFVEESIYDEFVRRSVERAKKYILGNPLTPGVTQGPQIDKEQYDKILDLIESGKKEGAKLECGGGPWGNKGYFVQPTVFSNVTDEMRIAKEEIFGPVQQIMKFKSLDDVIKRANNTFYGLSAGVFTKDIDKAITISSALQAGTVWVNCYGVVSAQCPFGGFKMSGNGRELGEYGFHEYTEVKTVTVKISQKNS
# HPGD inh: qHTS Assay for Inhibitors of HPGD (15-Hydroxyprostaglandin Dehydrogenase). 15-hydroxyprostaglandin dehydrogenase [NAD(+)] (Homo sapiens), P15428. purified HPGD, NADH fluorescence kinetic, PGE2 substrate. Potency, µM, usual class: inhibitors. 4.3% of 150,000 active; active = well fitted inhibition curve with a large enough effect, not every such curve was filed as active; inconclusive = small, poorly fitted or top-dose-only effect, or another doubt; inactive = no such curve, though single readings can be large or run the other way
#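 20 nM HPGD preincubated 15 min at room temperature with compound in 50 mM Tris-HCl pH 8, 0.01% Tween 20. Started with 1 mM NAD+ and 30 uM prostaglandin E2; NADH fluorescence (360/450 nm) read 5 times over 30-s intervals, last minus first.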
# IMPase Li inh: qHTS Assay for Identifying the Cell-Membrane Permeable IMPase Inhibitors: Potentiation with Lithium | AID 1457, 2008 | 0.35% of 210,000 active | Potency, µM (top dose mostly 59.4 µM), usual class: inhibitors | CHO-M1 cells, IP1 TR-FRET (IP-One), carbachol + lithium;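 also: IP1 builds up when IMPase is blocked and the TR-FRET signal falls; nearly all actives have a fitted effect of over 50% in size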
#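 Test compounds were applied to CHO-M1 cells previously cultured for 16–30 h at 2000 per well. A small lithium amount accompanied them; after 30 min at 37C, IP1 was quantified by TR-FRET.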
# PNC inhibitor: High Content Assay for Compounds that inhibit the Assembly of the Perinucleolar Compartment | PC3M PTB-GFP, PNC prevalence imaging, 16 h; hits give low values | 3.1% of 140,000 active | activity change (PNC), negative = inhibition, % at 10 µM;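 active = readout at or below -70, meaning at least 70% loss of cells showing the perinucleolar compartment, a nuclear body marking cancer cells; inconclusive = readout between -30 and a set limit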
#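 PC3M cells stably expressing PTB-GFP, 750–1000 cells/well, treated 16 h at 37 °C with compound (23 nl of library stock), in duplicate. After paraformaldehyde fixation and Hoechst stain, imaged at 20x; PNC prevalence scored by image analysis.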
# IMPase cell inh: qHTS Assay for Identifying the Cell-Membrane Permeable IMPase Inhibitors; Inositol monophosphatase 1 (Rattus norvegicus), P97697; CHO-M1 cells, IP1 accumulation, HTRF TR-FRET ratio; inhibition (IP1 accumulation), % at 46.1 µM; 120,000 tested, under 10 active; active = well fitted curve in the direction sought with a large enough effect in the signal ratio, not every such curve was filed as active; inconclusive = small, poorly fitted or top-dose-only effect, or a change in a side signal; inactive = no such curve, though single readings can be large or run the other way; the % refers to the signal ratio;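 also: cells stimulated with carbachol in lithium chloride buffer; higher means more IMPase inhibition seen as more IP1 and lower FRET ratio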
# Target sequence (P97697 whole entry, looked up): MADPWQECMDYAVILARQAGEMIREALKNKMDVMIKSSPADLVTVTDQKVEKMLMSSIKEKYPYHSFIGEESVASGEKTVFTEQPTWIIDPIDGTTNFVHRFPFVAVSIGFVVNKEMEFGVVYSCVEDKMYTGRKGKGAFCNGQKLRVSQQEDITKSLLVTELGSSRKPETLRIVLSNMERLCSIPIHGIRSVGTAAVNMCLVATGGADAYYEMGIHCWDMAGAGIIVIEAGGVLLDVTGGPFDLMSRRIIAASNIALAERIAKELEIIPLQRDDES
#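 Cellular IMPase inhibition is scored as a rise in cytosolic IP1, detected by competitive TR-FRET between d2-labelled IP1 and a europium anti-IP1 antibody. M1-expressing CHO cells were stimulated with carbachol for 30 min at 37C, with lithium (50 mM LiCl) present in the buffer.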
# Hits are given with their value; – = inactive; ? = inconclusive; · = no result shown; [ ] = dose if it differs, or a comment. Compounds with a hit are over-represented: about 11% of the library has one in this group of screens. Unless noted, calls follow the shape of the dose curve; as a rule, active = well fitted curve in the direction sought with a large enough effect; inconclusive = small, poorly fitted or top-dose-only effect, or another doubt; inactive = no such curve, though single readings can be large; an effect the other way counts as inactive or inconclusive.
SMILES,12-hLO inh,ALDH1A1 inh,HPGD inh,IMPase Li inh,PNC inhibitor,IMPase cell inh
Cc1cc(OCC(=O)Nc2c(C(=O)c3ccccc3)oc3ccccc23)cc(C)c1Cl,·,·,·,·,·,–
COc1cc2oc(=O)c(Br)c(C)c2c(OC)c1OC,–,13µM,–,13µM,–,?
N#Cc1c(-c2ccco2)nc(SCc2ccc(F)cc2)[nH]c1=O,–,–,10µM,13µM,–,?
CCCC(=O)Nc1ccc(NC(=O)CCc2ccccc2)cn1,–,–,–,–,-114,–
CCN(CC)S(=O)(=O)c1ccc(NC(=O)c2cccs2)cc1,·,–,·,–,·,·
CCCCN(CC)C(=O)c1cccc(Cl)c1,–,?,?,–,–,–
CCC(c1nnnn1CCc1ccccc1)N(Cc1ccco1)Cc1cc2c(C)ccc(C)c2[nH]c1=O (centres undefined),–,22µM,–,–,–,–
O=C(CN1CCCCC1)Nc1ccc(Br)cc1[N+](=O)[O-],·,–,·,–,·,·
O=C1c2oc3ccc(Cl)cc3c(=O)c2C(c2ccccn2)N1CCCN1CCOCC1 (centres undefined),–,7.94µM,–,–,–,–
O=C1C(Cl)=C(NCCc2ccccc2)C(=O)N1CCc1ccccc1,–,–,–,–,–,–
O=C1Nc2ccccc2C(=O)C1(Cl)Cc1ccccc1 (centres undefined),–,14µM,7.1µM,–,–,–
O=C(C1CCCN(Cc2ccccc2)C1)N1CCCCC1 (centres undefined),–,20µM,28.2µM,–,–,–
O=C(NC(=S)Nc1ccc(S(=O)(=O)Nc2nccs2)cc1)c1ccc(F)c(F)c1,–,25µM,–,–,–,·
CC(=O)n1nc(-c2ccccc2)nc1NCc1ccc(N(C)C)cc1,·,–,·,–,·,·
O=C(NCCCNc1ccc([N+](=O)[O-])cc1)C(F)(F)F,?,?,20µM,–,–,·
Cn1c(=O)c2c(nc(N3CCNCC3)n2Cc2ccccc2Cl)n(C)c1=O,·,–,·,–,·,·
C[C@@H](C(=O)N[C@@H](CO)Cc1ccccc1)[C@@H]1C[C@@]1(C)[C@@H](NC(=O)OCc1ccccc1)c1ccccc1,–,–,–,–,·,·
Cn1c(N)c(C(=O)COC(=O)CN2C(=O)c3ccccc3C2=O)c(=O)n(C)c1=O,–,–,–,–,–,–
Cc1cc(C(=O)O)cc(S(=O)(=O)N2CCOCC2)c1C,–,–,–,–,-86.9,–[1.84 µM]
O=C1NC(=S)N/C1=C/c1cc([N+](=O)[O-])ccc1O,–,5µM,?,–,–,–
CCOC(=O)C(=CNc1ccc(NC2=NCC(C)S2)cc1)C(=O)OCC (centres undefined),–,–,14.1µM,–,?,·
N#C/C(=N\Nc1cc(Cl)cc(Cl)c1)c1nnc2n1CCCCC2,?,8.91µM,25.1µM,–,?,·
CCN1CCN(C(=O)NC(C(=O)NC2C(=O)N3C(C(=O)O)=C(CSc4nnnn4C)CSC23)c2ccc(O)cc2)C(=O)C1=O (centres undefined),–[0.00818 µM],–,–,–,·,·
Cc1ccc(C2CN=NC23CCc2ccccc2C3=O)cc1 (centres undefined),–,?,32µM,–,–,–
COc1ccc(S(=O)(=O)NCCSC(C)(C)C)c(Cl)c1Cl,–,2.38µM,?,–,–,–
SMILES,12-hLO inh,ALDH1A1 inh,HPGD inh,IMPase Li inh,PNC inhibitor,IMPase cell inh
CSC1=N/C(=C\c2c(F)cccc2Cl)C(=O)S1,–,–,4.47µM,–,–,·
COc1ccc(C)cc1NC(=O)C(OC(=O)c1cc(C)oc1C)c1ccccc1 (centres undefined),–,–,–,–,?,–
CCCOc1ccc(NC(=O)C2CC(=O)N(C)C(=Nc3cccc(OC)c3)S2)cc1 (centres undefined),·,–,·,–,·,·
CCN(CC)c1ccc(C=O)c(OC)c1,·,3.98µM,·,–,·,·
COc1ccc(-c2nn3c(C4CCCCC4)nnc3s2)cc1OC,–,12.6µM,?,–,–,–
C(=N\c1nc2ccccc2n1CCN1CCCCC1)/c1ccc2c(c1)OCO2,–,?,–,–,?,–
CCC(=O)OCCNc1cc(Sc2nc3ccccc3[nH]2)c2nonc2c1[N+](=O)[O-],–,–,7.1µM,–,–,–
COc1ccc(CCCC(=O)NCc2ccccc2)cc1C,–,–,16µM,–,–,·
Cc1ccc2nc(Nc3ccccc3)c(/C=N/O)c(=O)n2c1,–,–,11µM,–,-100,–
O=c1c(-c2cccc(F)c2)nc2cncnc2n1Cc1ccccc1Cl,·,?,·,–,·,·
O=C/C=C/c1ccc(O)cc1,–,3.55µM,–,–,·,·
CN(c1ccccc1)c1ccc(/C=C(\C#N)c2nnc3n2CCCCC3)cc1[N+](=O)[O-],–,?,·,·,-90.8,–
Nc1ccccc1-c1n[nH]c(=S)s1,·,?,·,12.6µM,·,·
COc1ccc(C=NCCCN2CCOCC2)cc1,–,20µM,–,–,–,–
COc1ccc(C(=O)NNC(=S)NC2CCCCC2)cc1OC,–,–,–,–,–,–
Cc1ccc(C(=O)N2CCN(C3c4cccc5cccc(c45)C3NS(=O)(=O)c3ccccc3)CC2)cc1 (centres undefined),–,22.4µM,–,–,–,–
Oc1cc(CN2COc3ccccc32)c(O)cc1CNC1CCCCC1,–[11.4 µM],–[13.5 µM],1.6µM,–,·,·
Cc1ccc(C(=O)N/N=C\c2ccc(-c3ccc([N+](=O)[O-])cc3)o2)cn1,·,–,·,·,·,·
CCN(CC)S(=O)(=O)c1ccc(NC(=S)NC(=O)C(C)C)cc1,–,28.2µM,–,–,–,·
Cc1nnc(NC(=O)c2cccc(S(=O)(=O)N3CCOCC3)c2)s1,–,–,–,–,?,–
COc1ccc(C)cc1NC(=O)CSc1nnc(-c2ccc(Br)cc2)o1,–,?,–,?,–,–
Cc1cc(-c2n[nH]c(=S)n2/N=C/c2sccc2C)n[nH]1,–,–,22µM,–,–,·

# Screening results (PubChem)
